# Laboratory results as given in PubChem BioAssay AID1851 (National Center for Advancing Translational Sciences (NCATS), 2009).
# Values joined by “and” are separate entries in the source; they are usually repeats but may differ in a detail not shown here. Equal entries are not always repeated. Screen size: about 16,000 compounds; about 4,000 (25%) were called active. Not shown: some 26% with an inconclusive outcome. Calls come from the whole dose curve; as a rule, active = well fitted curve in the direction sought with a large enough effect; inconclusive = small, poorly fitted or top-dose-only effect, or effect the other way; inactive = no such curve, though single readings can be large or run the other way. Only a sample is shown. Some structures have more than one record in an assay (separate samples or runs), and their calls can disagree. Square brackets hold non-standard residues; d marks the D form. Peptide text beside a SMILES is read from it.
# Molecular target: Cytochrome P450 2C9 (Homo sapiens) (UniProt P11712)
# Assay: Cytochrome panel assay with activity outcomes
# Conditions: recombinant CYP, pro-luciferin dealkylation, luminescence, p450-cyp2c9; series mostly up to 57.1 µM; activity, negative = inhibition: at the top concentration
# % is set by controls: 0 for no effect and ±100 for the full control effect.
# Cytochrome P450 2C9 (Homo sapiens), sequence (P11712 whole entry, looked up): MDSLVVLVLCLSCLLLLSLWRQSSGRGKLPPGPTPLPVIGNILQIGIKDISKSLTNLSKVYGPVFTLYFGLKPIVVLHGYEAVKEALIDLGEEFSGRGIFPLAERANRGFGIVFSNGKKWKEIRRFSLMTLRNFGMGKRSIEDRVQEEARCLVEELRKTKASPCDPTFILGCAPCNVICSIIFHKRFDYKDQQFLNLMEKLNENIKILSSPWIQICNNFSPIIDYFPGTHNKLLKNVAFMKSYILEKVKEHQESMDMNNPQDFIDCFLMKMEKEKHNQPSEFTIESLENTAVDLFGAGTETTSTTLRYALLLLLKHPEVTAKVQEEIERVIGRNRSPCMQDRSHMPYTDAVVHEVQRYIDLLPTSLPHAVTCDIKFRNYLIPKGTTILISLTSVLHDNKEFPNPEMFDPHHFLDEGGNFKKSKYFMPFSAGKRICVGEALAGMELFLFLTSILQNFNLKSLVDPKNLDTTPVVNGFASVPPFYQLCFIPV
SMILES,"activity, negative = inhibition",AC50
NCCSc1nc(-c2ccccc2)c(-c2ccccc2)o1,-11.6% [at 11.4 µM] (inactive),–
CC(C)(C)c1ccc(C(=O)NCCC(=O)NCc2ccco2)cc1,–,2.24 µM (active)
N[C@H](CO)C(=O)NCC(=O)O (H-[dS]-Gly-OH),7.87% [at 11.4 µM] (inactive),–
CC1CSc2nc3sc4c(c3c(=O)n21)CCCC4 (stereo not given),–,14.1 µM (active)
N=C(N)c1ccccc1,-4.84% (inactive),–
O=C(O)CC(O)C(=O)O (stereo not given),-7.21% (inactive),–
COc1ccccc1CN1CCCC2(CCN(S(C)(=O)=O)CC2)C1,6.51% (inactive),–
O=C(O)C1C2CCC(C2)C1C(=O)NCc1ccco1 (stereo not given),-7.58% (inactive),–
CN(CCCNC(=O)c1cccn2c(=O)c3ccccc3nc12)Cc1ccccc1,–,17.8 µM (active)
C[N+]1(C)CCO[C@](O)(c2ccccc2)C1,3.31% [at 11.4 µM] (inactive),–
Cc1ccc(-n2c(-c3ccc(Br)cc3)c[n+]3c2CCc2ccc4cccnc4c2-3)cc1,-9.21% (inactive),–
Cc1ccc(S(=O)(=O)N[C@H]2COC(=O)[C@@H](Cc3ccccc3)NC(=O)[C@@H](C)COC(=O)C/C=C\[C@@H]2C)cc1,7.81% [at 11.4 µM] (inactive) and -8.92% [at 11.4 µM] (inactive),–
O=C(Cc1cccs1)N/N=C/C(Br)=C/c1ccccc1,–,2.82 µM (active)
COC(=O)c1sccc1NC(=O)c1cc(-c2ccc(C)cc2C)nc2ccccc12,–,2.24 µM (active)
CCNc1ncc2nc(-c3ccc(F)cc3)c(=O)n(CCC#N)c2n1,21.5% (inactive),–
COc1ccc(/C=N/NC(=O)c2cc(-c3ccc(C)cc3C)nc3ccccc23)cc1COC(C)=O,–,0.794 µM (active)
COc1ccc2[nH]cc(CCNc3ncnc4ccc(-c5cccnc5)cc34)c2c1,–,1 µM (active)
O=C(c1ccccc1-c1nc(-c2ccccc2)no1)N1CCOCC1,–,14.1 µM (active)
C=CCn1c(SCC(=O)Nc2ncc(Cc3ccc(Br)cc3)s2)nnc1-c1ccncc1,-0.753% (inactive),–
COc1ccc(CC(=O)NCc2ccccn2)cc1OC,-10% (inactive),–
CCc1c(C(=O)O)[nH]c2ccc(Br)cc12,–,15.8 µM (active)
COC(=O)CSc1cc(C(F)(F)F)nc(-c2ccccn2)n1,-26% (inactive),–
Fc1cc(Br)ccc1NC(=S)NCCc1ccccc1,–,10 µM (active)
CCOc1cc(-c2noc(N)c2C#N)cc(OCC)c1OCC,–,7.94 µM (active)

SMILES,"activity, negative = inhibition",AC50
Cc1ccc(NCCC(=O)c2ccc(Cl)cc2)cc1C,1.28% (inactive),–
C=C[C@@]1(C)CC(=O)[C@@]2(O)[C@@]3(C)[C@H](O)CCC(C)(C)[C@@H]3[C@H](O)[C@H](OC(C)=O)[C@]2(C)O1,-5.47% (inactive),–
O=[N+]([O-])c1ccc(Cl)c(-c2ccc(/C=N/c3c(-c4ccco4)nc4ccccn34)o2)c1,7.09% (inactive),–
Cc1c(C(=O)NCCC2=CCCCC2)cccc1[N+](=O)[O-],4.59% (inactive),–
CC(=O)c1cnc2cc(C)nn2c1C,-25.7% (inactive),–
COC(=O)c1ccc(C2C(Oc3ccccc3)C(=O)N2CCc2ccc(OC)c(OC)c2)cc1 (stereo not given),-16.8% (inactive),–
Cc1ccc(NC(=O)NCCCc2ccccc2)cc1,–,11.2 µM (active)
N#CC(=C(/N)Sc1ccccc1N)/C(C#N)=C(/N)Sc1ccccc1N,3.74% (inactive),–
OC[C@H]1NC[C@H](O)[C@@H](O)[C@H]1O,22.1% (inactive),–
CC(=O)N1CCC2(CCN(Cc3ccccc3)CC2)CC1,-0.802% (inactive),–
CCCC[C@@H]1C[C@H]1C(NC(=O)c1cccs1)c1ccc(Cl)cc1 (stereo not given in full),–,1 µM (active)
O=C(O)CCC(=O)N1CCOc2ccc(Cl)cc21,0.992% (inactive),–
CCOC(=O)c1cn(-c2nc(-c3ccc(Cl)cc3)cs2)c2c(F)c(N3CC(C)OC(C)C3)c(F)cc2c1=O (stereo not given),-40.2% (inactive),–
O=[N+]([O-])c1cccc(-c2nc(-c3cccs3)c(-c3cccs3)[nH]2)c1,–,1.58 µM (active)
COc1cccc(C(C#N)N2N=C(C)CC2(C)C)c1O (stereo not given),-17.8% (inactive),–
OC[C@@H]1NC[C@@H](O)[C@@H](O)[C@H]1O,-12.5% (inactive),–
CCCC1(C(=O)OC)C=C2C(=C(c3ccccc3)C(=O)C2C)CN1 (stereo not given),–,5.01 µM (active)
CN1C(=O)/C(=C\c2ccccc2)Sc2ccc(C(=O)N3CCN(c4ccccn4)CC3)cc21,–,11.2 µM (active)
COc1ccc(NC(=O)c2ccc(-c3ccc(-c4noc(C)n4)cc3C)cc2)cc1N1CCN(C)CC1,–,inactive and 7.94 µM (active)
CCN(CC)CCN1C(=O)c2cccc3cc(N)cc(c23)C1=O,13.4% [at 11.4 µM] (inactive),–
COc1cc(OC)c2cc(-c3ccncc3)cnc2c1,-9.27% (inactive),–
Cn1cccc1C(=O)N1CCC2(CCN(Cc3ccccc3)CC2)CC1,-9.53% (inactive),–
CC(C)CN1CCCC2(CCN(C(=O)c3cccn3C)CC2)C1,5.73% (inactive),–
CC(=O)Nc1cccc(C(=O)OC(C(=O)c2ccc(C)c(C)c2)c2ccccc2)c1 (stereo not given),–,3.98 µM (active)

SMILES,"activity, negative = inhibition",AC50
N#CC(C#N)=CNCCN1CCN(C=C(C#N)C#N)CC1,5.25% [at 11.4 µM] (inactive),–
CS(=O)(=O)N1CCC[C@@]2(CCN(c3ccccn3)C2)C1,-12.6% (inactive),–
Cc1c(NC(=O)C(Sc2ccccc2)c2ccccc2)cccc1[N+](=O)[O-] (stereo not given),–,0.251 µM (active)
Cc1ccc(C(=O)NN2CCOCC2)cc1,-10.7% (inactive),–
COc1ccccc1CNC(=O)Cn1nnc(-c2ccncc2)n1,–,7.94 µM (active)
Nc1ncnc2c1ncn2C1CCCC1,-3.04% (inactive),–
Cc1ccc(-n2c(SCC(=O)NCc3ccco3)nc3sc4c(c3c2=O)CC(C)(C)SC4)cc1,–,2.24 µM (active)
O=C(CCNC(=O)Cn1ccc2ccccc2c1=O)NCCCN1CCN(c2ccc(F)cc2)CC1,-10.9% (inactive),–
COc1ccc(-c2nnn(CC(=O)NCCc3c[nH]c4ccccc34)n2)cc1OC,–,4.47 µM (active)
COc1ccc(O[C@H]2C=C[C@@H](c3ccccc3)O[C@@H]2CON=C(C)C)cc1,11.9% [at 11.4 µM] (inactive),–
Cc1ccc(NS(=O)(=O)c2ccc(OCC(=O)Nc3cccc([N+](=O)[O-])c3)c(C)c2)cc1,–,1.26 µM (active)
N#C[C@@H](N=Nc1ccccc1C(=O)O)C(N)=O,-3.32% [at 11.4 µM] (inactive),–
Cc1ccc2c(c1)/C(=N/OC(=O)c1ccc(F)cc1)CCS2,-4.99% (inactive),–
COC(=O)c1scc(C)c1NC(=O)Cc1ccccc1,-15.4% (inactive),–
CCOC(=O)N/N=C/c1ccc(C)o1,-28.6% (inactive),–
CO[C@@H]1/C=C\CC(=O)N[C@@H](C)C(=O)OC[C@H](NS(=O)(=O)c2ccc(C)cc2)[C@H](C)/C=C\CC(=O)OC[C@H]1C,14.6% [at 11.4 µM] (inactive),–
O=C(O)[C@H]1C[C@H](C(=O)O)N1,24.8% (inactive),–
O=[N+]([O-])c1ccc(N2CCN(Cc3ccccc3)CC2)c(S(=O)(=O)N2CCOCC2)c1,–,17.8 µM (active)
O=C(Nc1cccc(F)c1)N1CC[C@@]2(CCCN(C(=O)c3cnccn3)C2)C1,1.58% (inactive),–
Cc1cc(NC(=O)c2ccccc2Cl)no1,9.61% (inactive),–
COc1cc(CC(=O)O)c(C(C)=O)cc1OC,3.54% (inactive),–
COc1ccc(N2CCN(C(=N)/C(C(C)=O)=C(\C)O)CC2)cc1,-13.8% (inactive),–
CCS(=O)(=O)N1CCN(c2c(Cl)cccc2[N+](=O)[O-])CC1,–,11.2 µM (active)
O=C(O)c1cc2c(o1)CCC/C2=N\O,-26.6% (inactive),–

SMILES,"activity, negative = inhibition",AC50
Cc1ccc2nc(N3CCN(S(=O)(=O)c4ccc5c(c4)OCCO5)CC3)c(C#N)cc2c1,–,2.82 µM (active)
C/C(=N\Nc1ccc([N+](=O)[O-])cc1)c1cccc(N)c1,–,5.62 µM (active)
Cc1ccc(CC(=O)N2CCN(c3cccc(C(F)(F)F)c3)CC2)cc1,–,14.1 µM (active)
Cn1c(=O)c(-c2ccc(F)cc2)nc2cnc(N3CCOCC3)nc21,6.99% (inactive),–
CCOC(=O)c1cnc(N(C)C)nc1SC(=N)N,-5.38% [at 11.4 µM] (inactive),–
Cc1ccc(N(Cc2ccc([N+](=O)[O-])cc2)C(=O)c2ccco2)cc1,–,3.16 µM (active)
O=C(c1ccc(Br)cc1)c1cc([N+](=O)[O-])ccc1N1CCCCC1,–,2.51 µM (active)
O=c1c(-c2cccc(Cl)c2)nc2cncnc2n1C1CC1,20.6% (inactive),–
COc1ccc(CNC(=O)C2CSC(=O)C2)cc1 (stereo not given),-18.7% (inactive),–
Cc1cccc(NC(=O)c2cc(N3C(=O)CCC3=O)ccc2Cl)n1,-2.27% (inactive),–
COc1ccccc1NC(=O)CN1CCN(C2c3ccccc3-c3ccccc32)CC1,–,0.794 µM (active)
c1ccc(-c2nnc(SCc3nc4ccccc4[nH]3)n2Cc2ccco2)cc1,–,6.31 µM (active)
COc1ccc(-c2cc(C(F)(F)F)n3nc(C(=O)NCc4ccco4)c(Cl)c3n2)cc1,–,0.398 µM (active)
Cc1ccc(NC(=O)CN2C(=O)S/C(=C\c3cccn3C)C2=O)cc1,-7.98% (inactive),–
CCN1CCC[C@@H]1CNC(=O)c1cc(S(N)(=O)=O)ccc1OC,-0.608% (inactive),–
CN(C)C(=O)c1ccc(-c2nc(Nc3ccccc3)c3ccccc3n2)cc1,-13.3% [at 2.29 µM] (inactive),–
CCCN=Cc1c(CCC)[nH]n(-c2nc3ccccc3s2)c1=O,–,10 µM (active)
CN(C)C(=O)c1ccc(-c2cc(NCc3ccccc3)ncn2)cc1,6.12% [at 2.29 µM] (inactive),–
O=C(c1cnccn1)N1CCC2(CC1)CCN(C(c1ccccc1)c1ccccc1)CC2,4.12% (inactive),–
COc1ccc(OC)c(C2N(c3cc(C)on3)C(=O)C3CCCN32)c1 (stereo not given),-0.725% (inactive),–
OC(COCC1COc2ccccc2O1)CN1CCc2ccccc2C1 (stereo not given),-24.8% (inactive),–
O=C(O)CC/C=C\CC[C@H]1[C@@H](N2CCCCC2)[C@@H](O)C[C@@H]1OCc1ccc(-c2ccccc2)cc1,11.9% (inactive),–
COC(=O)[C@@]1(Cc2ccc(OC)cc2)[C@H]2c3cc(C(=O)N4CCCC4)n(Cc4cc(F)cc5c4OCOC5)c3C[C@H]2CN1C(=O)c1ccccc1,–,6.31 µM (active)
